In all, about 3,200 compounds were measured (“TSA(without NAD+) / Primary screening (TSA) / delta Tm (K)”: median about -0.07, highest 2% from about 0.37 on). What follows is part of a selection rich in the highest values, with near analogues and random picks from the rest.
Each molecule was assayed against NAD-dependent deacetylase Sirtuin 1 (human, UniProt Q96EB6) (assay: primary screen, delta tm). Conditions: 10 µM.
Parameters: single well (n = 1)
Procedure, shortened: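 Thermal shift of Sirtuin 1 measured without NAD+, compound at 10 µM (n = 1); value is ΔTm, with hits defined as ΔTm > 0.45 K or < −1.5 K. Hits retested at 5, 10, 20 µM (n = 4) and counterscreened on bovine carbonic anhydrase and ABL1 SH2 domain.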

Sequence of NAD-dependent deacetylase Sirtuin 1 (Q96EB6 2-747 limits assumed): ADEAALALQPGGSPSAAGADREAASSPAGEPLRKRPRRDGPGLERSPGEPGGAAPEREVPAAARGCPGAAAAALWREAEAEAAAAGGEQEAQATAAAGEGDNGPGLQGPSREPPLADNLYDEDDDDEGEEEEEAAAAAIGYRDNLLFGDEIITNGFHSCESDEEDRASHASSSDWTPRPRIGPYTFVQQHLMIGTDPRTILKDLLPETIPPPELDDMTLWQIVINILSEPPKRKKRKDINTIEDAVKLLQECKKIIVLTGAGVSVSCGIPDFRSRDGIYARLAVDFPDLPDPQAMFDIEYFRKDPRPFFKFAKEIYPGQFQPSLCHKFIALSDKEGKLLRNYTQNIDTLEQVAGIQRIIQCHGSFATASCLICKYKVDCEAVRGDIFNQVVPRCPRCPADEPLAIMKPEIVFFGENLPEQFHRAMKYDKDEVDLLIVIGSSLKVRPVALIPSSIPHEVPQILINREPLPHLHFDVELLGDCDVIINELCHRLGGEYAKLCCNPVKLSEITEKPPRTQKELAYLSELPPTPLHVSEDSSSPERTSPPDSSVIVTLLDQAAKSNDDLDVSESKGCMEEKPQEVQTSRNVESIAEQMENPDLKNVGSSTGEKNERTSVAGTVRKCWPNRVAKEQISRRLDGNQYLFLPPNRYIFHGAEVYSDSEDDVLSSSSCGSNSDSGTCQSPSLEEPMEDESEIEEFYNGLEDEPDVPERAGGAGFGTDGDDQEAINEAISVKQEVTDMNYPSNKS

| Structure (SMILES) | TSA(without NAD+) / Primary screening (TSA) / delta Tm (K) |
| --- | --- |
| CCCCCCCCNC(=O)/C(C#N)=C/c1c[nH]c2ccccc12 | 0.58 K |
| CN(CC(=O)Nc1cccc2ccccc12)C(=O)C1=COCCO1 | -0.23 K |
| c1ccc(CN2CCCCCC2)c(CNc2ccc3nnnn3n2)c1 | -0.11 K |
| O=C(NCC1CCCO1)Nc1ccc(NC(=O)c2ccccn2)cc1 (centres unmarked) | 0.07 K |
| NC1=Nc2nc3ccccc3n2C(c2ccc(-c3ccc(C(=O)O)cc3)o2)N1 (centres unmarked) | 1.36 K |
| COc1cccc(NC(=S)Nc2cccc(S(=O)(=O)N(C)c3ccccc3)c2)c1 | -0.03 K |
| COc1ccc(N(C)S(=O)(=O)c2cccc(C(=O)Nc3cccc(Br)c3)c2)cc1 | 0.38 K |
| CC(=O)N1N=C(c2ccc(O)cc2)CC1c1ccccc1 (centres unmarked) | 0.07 K |
| COc1ccc(NC(=O)CSc2nnc(Nc3ccc(SC(F)F)cc3)s2)cc1OC | 0.73 K |
| O=C(CCSc1ncccn1)Nc1c(Cl)cccc1Cl | -0.04 K |
| Cc1nc2cc(C(=O)Nc3ccc(NC(=O)N4CCCCCC4)cc3)ccc2n1C | -0.04 K |
| CN(c1cccc(Cl)c1)S(=O)(=O)c1cccc(C(=O)Nc2sccc2C(N)=O)c1 | 0.18 K |
| O=C(C1=C(O)C(=O)N(CCCN2CCOCC2)C1c1ccco1)c1ccc(F)cc1 (centres unmarked) | -0.08 K |
| O=C(Nc1ccc(Oc2ncccn2)cc1)c1ccc(S(=O)(=O)Nc2ccc(F)cc2)cc1 | -0.11 K |
| Cc1sc2nc(-c3cccnc3)nc(N3CCC(C(N)=O)CC3)c2c1C | 0.25 K |
| Cc1nc(-c2ccc(CCNC(=O)c3ccc(NC(=O)c4cccs4)cc3)s2)cs1 | 0.63 K |
| O=C(NC1=NCCS1)c1cc(Cl)ccc1O | -0.05 K |
| CC(=O)c1ccc(NC(=O)C(C)OC(=O)c2cccc(S(=O)(=O)NC(C)C34CC5CC(CC(C5)C3)C4)c2)cc1 (centres unmarked) | 0.35 K |
| CCCCOc1cc(C2NC(N)=Nc3nc4ccccc4n32)ccc1OC (centres unmarked) | -0.17 K |

| Structure (SMILES) | TSA(without NAD+) / Primary screening (TSA) / delta Tm (K) |
| --- | --- |
| NC(=O)C1CCN(c2nc(-c3cccs3)nc3sc4c(c23)CCCC4)CC1 | 2.58 K |
| CN(c1cccc(Cl)c1)S(=O)(=O)c1cccc(C(=O)Nc2ncc(C(N)=O)s2)c1 | 0.37 K |
| Cc1ccc2c(c1)c(=O)n(C)c1nnc(CN3CCc4ccccc4C3)n21 | -0.32 K |
| O=C1NC(=O)c2ccccc2/C1=C\NNC(=O)C12CC3CC(CC(C3)C1)C2 | 0.33 K |
| O=C(NC(=S)Nc1ccc(-c2nc3ccccc3[nH]2)cc1)C12CC3CC(CC(C3)C1)C2 | 0.58 K |
| CCS(=O)(=O)N1CCN(c2ccc(C(N)=O)cc2)CC1 | -0.15 K |
| O=C(CC12CC3CC(CC(C3)C1)C2)NN/C=C1/C(=O)N(Cc2ccccc2)C(=O)c2ccccc21 | 0.32 K |
| NC(=O)c1cc(NC(=O)CN2CC=C(c3ccc(O)cc3)CC2)cc(C(N)=O)c1 | 0.15 K |
| Cc1ccc(-c2cc(C(=O)OC(C)C(=O)Nc3cccc([N+](=O)[O-])c3)[nH]n2)cc1 (centres unmarked) | 0.12 K |
| CC1CCc2[nH]c3ccc(C(=O)OCC(=O)NC(=O)NC45CC6CC(CC(C6)C4)C5)cc3c2C1 (centres unmarked) | 0.27 K |
| CC(NC(=O)COC(=O)CCCN1C(=O)c2cccc3cccc(c23)C1=O)C12CC3CC(CC(C3)C1)C2 (centres unmarked) | -0.34 K |
| COc1ccc(N(C)S(=O)(=O)c2cccc(C(=O)Nc3ccc(Br)cc3F)c2)cc1 | 0.07 K |
| CN(c1ccccc1)S(=O)(=O)c1cccc(NC(=O)CNc2cccc3ccccc23)c1 | 0.17 K |
| NC(=O)c1cc2c(ccc3ccccc32)o/c1=N\c1ccc(Br)cc1 | -0.32 K |
| COc1cc(NC(C)C(=O)Nc2ccc(C(N)=O)cc2)cc(OC)c1OC (centres unmarked) | -0.18 K |
| Cc1ccc(S(=O)(=O)N2CCN(C(=O)CSc3nnc(NCc4ccco4)s3)CC2)cc1 | 0.16 K |
| COc1ccc(N(C)S(=O)(=O)c2cccc(C(=O)Nc3ccc(Br)c(C(F)(F)F)c3)c2)cc1 | 0.62 K |
| O=C(NCc1cccc(NC(=O)C2CC2)c1)c1ccc(C(=O)c2ccccc2)cc1 | -0.11 K |
| COc1cc(C(C)=O)ccc1COc1ccc(C(=O)OC(C)C(=O)NC23CC4CC(CC(C4)C2)C3)cc1OC (centres unmarked) | 0.05 K |

| Structure (SMILES) | TSA(without NAD+) / Primary screening (TSA) / delta Tm (K) |
| --- | --- |
| CCn1c2ccccc2c2cc(NC(=O)C(C)OC(=O)c3cccc(S(=O)(=O)Nc4ccc(Cl)cc4)c3)ccc21 (centres unmarked) | 0.56 K |
| Cc1ccc(C23CC4CC(CC(C(=O)OC(C)C(=O)Nc5ccc(S(N)(=O)=O)cc5)(C4)C2)C3)cc1C (centres unmarked) | 0.48 K |
| CC(C)(C)c1ccc(OCC(=O)NNC(=O)c2cccnc2O)cc1 | 0.17 K |
| O=C(OCc1cccc2ccccc12)C1CCCCN1c1ncccn1 (centres unmarked) | -0.13 K |
| Cc1nc(N2CCN(c3cccc(C(F)(F)F)c3)CC2)c2c3c(sc2n1)CCC3 | 0.16 K |
| Cc1noc(CN2CCN(c3ncnc4c3oc3ccccc34)CC2)n1 | -0.33 K |
| Cc1cc(C)c(NC(=O)CN(C)C(=O)CNC(=O)C(C)(C)C)c(C)c1 | 0.02 K |
| Cc1cccc2c(CC(=O)O)c(-c3ccccc3)[nH]c12 | -0.02 K |
| O=C1/C(=C/c2cccc(O)c2)Oc2cc(O)ccc21 | -0.21 K |
| COc1ccc(NC(=O)c2ccc(NC(=O)c3cnoc3C)cc2)cc1OCc1cccnc1 | -0.18 K |
| NC(=O)C1CCN(c2ncnc3sc4c(c23)CCC4)CC1 | -0.21 K |
| NC(=O)Cn1cnc2c(cnn2-c2ccccc2)c1=O | -0.08 K |
| O=C(CCl)c1c(-c2ccccc2)[nH]c2ccccc12 | -0.04 K |
| O=C(Cn1[nH]c(=O)c2ccccc2c1=O)NC1CCCc2ccccc21 (centres unmarked) | 0.19 K |
| NC(=O)C1CCN(C(=O)c2ccc3[nH]c4c(c3c2)CCCC4)CC1 | 0.17 K |
| c1nc(N2CCNCC2)c2sccc2n1 | -0.08 K |
| O=C(c1cnc2ccccc2n1)N1CCCC1c1nc2ccccc2s1 (centres unmarked) | -0.04 K |
| Cc1ccc(NC(=O)c2cccc(S(=O)(=O)N(C)c3ccc(C)cc3)c2)cc1 | 0.45 K |

From paper PMC6925144, “A prospective compound screening contest identified broader inhibitors for Sirtuin 1” (Scientific Reports, 2019)
